Most compounds without a hit are left out; they make up all but 2.4% or so of the library.
Cruzain Triton = blocks cruzain activity in presence of Triton detergent; 200,000 tested, 0.43% active; P25779; AID 1478; purified cruzain, Z-FR-AMC fluorescence, 0.01% Triton; Potency, µM, inactives show max response, negative = inhibition, most hits filed as inhibitors;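 note: plate controls were neutral wells for no effect and buffer without enzyme for full effect; nearly all actives have a fitted effect of over 40% in size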
Target sequence (P25779 123-467 limits assumed): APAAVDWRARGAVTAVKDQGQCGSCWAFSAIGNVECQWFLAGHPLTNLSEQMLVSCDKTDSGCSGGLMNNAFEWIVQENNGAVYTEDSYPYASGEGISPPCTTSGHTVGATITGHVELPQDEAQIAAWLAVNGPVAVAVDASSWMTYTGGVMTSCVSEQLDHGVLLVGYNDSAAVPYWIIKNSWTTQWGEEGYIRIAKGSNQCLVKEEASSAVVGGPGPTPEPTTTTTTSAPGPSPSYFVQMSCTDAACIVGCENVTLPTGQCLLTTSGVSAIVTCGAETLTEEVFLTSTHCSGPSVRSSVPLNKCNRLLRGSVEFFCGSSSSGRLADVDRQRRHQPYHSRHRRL
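Compounds were screened in titration against cruzain (1.5 nM) with 0.01% Triton X-100 to counter colloidal aggregation. Activity was the AMC fluorescence increase over 60 s after adding 2 uM Z-FR-AMC at pH 5.5.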
Cruzain noTriton = inhibitors of Trypanosoma cruzi cruzain without detergent | purified cruzain, Z-FR-AMC fluorescence, no detergent | Potency, µM, inactives show max response, negative = inhibition, actives largely listed as inhibitors | 200,000 tested, 2.3% active | AID 1476;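 note: plate controls were enzyme without inhibitor for no effect and buffer without enzyme for full effect; nearly all actives have a fitted effect of over 40% in size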
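Purified cruzain at 1.5 nM, pre-incubated 15 min with compound at room temperature in 100 mM sodium acetate pH 5.5, 5 mM DTT, 0.00005% Triton X-100. Reaction started with 2 uM Z-FR-AMC; AMC fluorescence increase over 60 s gives rate.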
An asterisk follows results filed as active. Calls come from the whole dose curve; as a rule, active = well fitted curve in the direction sought with a large enough effect; inconclusive = small, poorly fitted or top-dose-only effect, or another doubt; inactive = no such curve, though single readings can be large; an effect the other way counts as inactive or inconclusive. Potency is the fitted concentration of half-maximal effect.

What do the screens show for `CC(=O)c1nn(-c2ccc(Br)cc2)cc1C(=O)c1ccccc1`?
Cruzain Triton: -1%; Cruzain noTriton: inconclusive

What do the screens show for `CCCOc1ccc(/C=N/NC(=S)Nc2ccccc2[N+](=O)[O-])c(O)c1`?
Cruzain Triton: -5%; Cruzain noTriton: 4µM*

What do the screens show for `Cc1cccc([C@H]2[C@@H]3C=CC(C)C[C@@H]3C(=O)N2Cc2ccccc2)c1` (stereo partly drawn)?
Cruzain Triton: -3%; Cruzain noTriton: -4%

What do the screens show for `Cc1ccc(-c2nnc3ccccc3c2C(=O)Nc2ccc(F)cc2)cc1`?
Cruzain Triton: -1%; Cruzain noTriton: -10%

How did CCOc1cc(/C=C2\CCC/C(=C\c3cc(Cl)c(O)c(OCC)c3)C2=O)cc(Cl)c1O do in these assays?
Cruzain Triton: 6%; Cruzain noTriton: 13µM*

How did CC(C)c1ccc(CNC(=O)c2ccc(N3CCCC3)c(NC(=O)NCc3ccc(F)cc3)c2)cc1 do in these assays?
Cruzain Triton: -3%; Cruzain noTriton: 3%

Results for COC(=O)c1c(NC(=O)c2ccc(OC)cc2OC)sc2c1CCCCC2 ?
Cruzain Triton: -13%; Cruzain noTriton: 4%

How did COc1cccc(Nc2ncc3nc(-c4cccs4)c(=O)n(-c4ccccc4)c3n2)c1 do in these assays?
Cruzain Triton: 1%; Cruzain noTriton: 6.3µM*

How did COC(=O)C1CN(C#N)N(c2ccc(Cl)cc2)C12c1ccccc1-c1ccccc12 (stereo not drawn) do in these assays?
Cruzain Triton: -9%; Cruzain noTriton: 25µM*

Results for CCn1c2c(c(=O)n3ncc(C(=O)Nc4ccc(OC(F)(F)F)cc4)c13)CN(Cc1ccc(OC)cc1)CC2 ?
Cruzain Triton: -8%; Cruzain noTriton: inconclusive

How did Cc1cccc(C2=NN(c3ccccc3)[C@H](CO)[C@H]2C)c1 do in these assays?
Cruzain Triton: -2%; Cruzain noTriton: 35µM*

Results for COc1ccc(CCNC(=O)CCCn2c(=O)c3ccccc3n(CC(=O)Nc3ccc(C)cc3Cl)c2=O)cc1OC ?
Cruzain Triton: 7%; Cruzain noTriton: inconclusive

Results for COc1ccc(CCNC(=O)c2ccc3c(c2)CCN3S(=O)(=O)c2ccccc2)cc1OC ?
Cruzain Triton: -2%; Cruzain noTriton: inconclusive

What do the screens show for `Nc1c(-c2nc(-c3ccccc3)no2)nnn1CC(=O)Nc1cccc(F)c1`?
Cruzain Triton: -26%; Cruzain noTriton: 32µM*

How did CC(C)n1cc(/C=N\NC(=O)c2cc3c(ccc4ccccc43)o2)c2ccccc21 do in these assays?
Cruzain Triton: -19%; Cruzain noTriton: 5µM*

What do the screens show for `COc1ccc(N2CCN(C(=O)c3c(C)oc4ncn(CC(C)C)c(=O)c34)CC2)cc1`?
Cruzain Triton: -2%; Cruzain noTriton: -9%

Results for COc1ccc2nc(NC(=O)CCc3nc(-c4ccccc4F)no3)sc2c1 ?
Cruzain Triton: 0%; Cruzain noTriton: 7.9µM*

What do the screens show for `COc1ccc(NC(=O)c2ccc3c(=O)n(Cc4ccco4)c(=S)[nH]c3c2)c(OC)c1`?
Cruzain Triton: -3%; Cruzain noTriton: inconclusive

What do the screens show for `CCOC(=O)c1sc(N(Cc2ccccc2)C(=O)COC(=O)c2ccc(O)cc2)nc1C`?
Cruzain Triton: -5%; Cruzain noTriton: 16µM*

How did COc1ccc([N+](=O)[O-])cc1C1NN=C(c2ccccc2O)S1 (stereo not drawn) do in these assays?
Cruzain Triton: 0%; Cruzain noTriton: 20µM*

Results for CC(C)c1ccc(Nc2cc(C(=O)NCc3cccs3)c3ccccc3n2)cc1 ?
Cruzain Triton: -3%; Cruzain noTriton: 10µM*

Results for Cc1c(C(=O)NN2CCOCC2)nn(-c2ccc(Cl)cc2Cl)c1-c1ccc(I)cc1 ?
Cruzain Triton: 1%; Cruzain noTriton: -2%

What do the screens show for `CCCCOC(=O)c1ccc(NC(=O)Cc2coc3ccc(C(C)C)cc23)cc1`?
Cruzain Triton: -5%; Cruzain noTriton: 3%

How did O=C(Oc1ccc(N(Cc2cccs2)C2=NS(=O)(=O)c3ccccc32)cc1)c1ccc(Cl)cc1 do in these assays?
Cruzain Triton: -1%; Cruzain noTriton: 32µM*

Results for CCOc1ccc(NC(=O)NCCc2c(C)nn(C)c2C)cc1 ?
Cruzain Triton: -1%; Cruzain noTriton: 4%

What do the screens show for `O=C(N/N=C/c1ccc(-c2cccc(C(F)(F)F)c2)o1)c1ccccc1O`?
Cruzain Triton: -6%; Cruzain noTriton: 10µM*

Results for COc1c(Cl)cc(C(=O)Nc2cccc(-c3nc4ccccc4[nH]3)c2)cc1Cl ?
Cruzain Triton: -2%; Cruzain noTriton: inconclusive

Results for O=C(COc1ccc(F)cc1)OCc1cc(=O)n2nc(C3CCCCC3)sc2n1 ?
Cruzain Triton: -2%; Cruzain noTriton: -3%

How did O=C(Nc1cc(Sc2ccccn2)cc([N+](=O)[O-])c1)c1cccc(Cl)c1 do in these assays?
Cruzain Triton: -7%; Cruzain noTriton: inconclusive

How did CCOc1ccccc1C(=O)NC1(C(F)(F)F)C(=O)Nc2c1c(=O)[nH]c(=O)n2-c1ccccc1 (stereo not drawn) do in these assays?
Cruzain Triton: -2%; Cruzain noTriton: 21%

What do the screens show for `Cc1ccc(CCNC(=O)c2ccc3c(=O)n(-c4ccc(C)cc4)c(=O)[nH]c3c2)cc1`?
Cruzain Triton: 1%; Cruzain noTriton: 3%

How did Cc1ccccc1NC(=O)CSc1ccc(-c2ccco2)nn1 do in these assays?
Cruzain Triton: -3%; Cruzain noTriton: 2%

Results for CCOc1ccc(CCNC(=O)c2ccc3c(c2)N(Cc2ccc(C)cc2)CCS3)cc1 ?
Cruzain Triton: -3%; Cruzain noTriton: inconclusive

How did CCOc1ccc(C(=O)Nc2ccc(-n3nncc3-c3ccccc3)cc2)cc1OCC do in these assays?
Cruzain Triton: -5%; Cruzain noTriton: 16%

How did O=C(N/N=C/c1c[nH]c2ccccc12)c1cc(-c2ccccc2)n[nH]1 do in these assays?
Cruzain Triton: -13%; Cruzain noTriton: 3%

What do the screens show for `Cc1cccc(-c2nc(SCC(=O)Nc3cccc(C(F)(F)F)c3)n3[nH]c(=O)cc3n2)c1`?
Cruzain Triton: -8%; Cruzain noTriton: inconclusive

What do the screens show for `COc1ccc(CN2CCCN(CC(=O)Nc3ccc4c(c3)OCCO4)S2(=O)=O)cc1`?
Cruzain Triton: -3%; Cruzain noTriton: 0%

Results for CN1CCN(c2ccc(-c3nc(-c4ccccc4)no3)cc2[N+](=O)[O-])CC1 ?
Cruzain Triton: -6%; Cruzain noTriton: 11%

How did COc1cccc(N2CCN(S(=O)(=O)c3ccc(-c4cc(C(F)(F)F)on4)s3)CC2)c1 do in these assays?
Cruzain Triton: 3%; Cruzain noTriton: -8%

What do the screens show for `O=C(N/N=C/c1c[nH]c2ccccc12)c1cc(-c2ccc(-c3ccccc3)cc2)n[nH]1`?
Cruzain Triton: -6%; Cruzain noTriton: 7.9µM*

Results for CC1CCc2c(sc3nnn(CC(=O)Nc4ccccc4Cl)c(=O)c23)C1 (stereo not drawn) ?
Cruzain Triton: -8%; Cruzain noTriton: inconclusive

Results for Cc1cccc(NC(=O)CSc2nc3ccc(NC(=O)CSc4nnnn4-c4ccccc4)cc3s2)c1C ?
Cruzain Triton: -2%; Cruzain noTriton: inconclusive

Results for O=C(N/N=C/C=C/c1ccccc1)c1cc2c(ccc3ccccc32)o1 ?
Cruzain Triton: inconclusive; Cruzain noTriton: 10µM*

What do the screens show for `COc1ccc(CNC(=O)CCc2cn(Cc3cc(C)ccc3C)c3ccccc23)cc1OC`?
Cruzain Triton: -6%; Cruzain noTriton: inconclusive

Results for C=CCn1c(=N)c(C#N)cc2c(=O)n3ccccc3nc21 ?
Cruzain Triton: 28µM*; Cruzain noTriton: inconclusive

How did Cc1cc(/C=C2/C(=O)N(C)C(=S)N2C)c(C)n1C1CC1 do in these assays?
Cruzain Triton: -9%; Cruzain noTriton: -21%

What do the screens show for `Cn1c(N)c(N2CCCCC2)c(=O)n(CC(=O)Nc2ccc(Cl)c(Cl)c2)c1=O`?
Cruzain Triton: -1%; Cruzain noTriton: -4%

What do the screens show for `CC(C)(CNC(=O)C1CCCC1)CNC(=O)C1CCCC1`?
Cruzain Triton: -1%; Cruzain noTriton: -6%

From PubChem
